The values below come from PubChem BioAssay AID1347081 (National Center for Advancing Translational Sciences (NCATS), 2019).

SMILES strings stand for the structures. Records with an inconclusive call do not appear. A call without a number means that no potency is given here. Values without a mark were called inactive. The source made the active and inactive calls. Calls come from the whole dose curve.

This assay is described as follows: qHTS for Inhibitors of the Functional Ribonucleoprotein Complex (vRNP) of Lassa (LASV) Arenavirus: Viability assay - alamar blue signal for LASV Confirmatory Screen. The following applies: LASV vRNP counter-screen cells; series mostly up to 53.9 µM. A general note: qHTS replaces the single test concentration by a dilution series.

With `CN1C(C(=O)Nc2ccccn2)=C(O)c2ccccc2S1(=O)=O`, the Potency entry was “inactive”.
With `CC[C@@]1([C@@H]2O[C@@H]([C@H]3O[C@@](O)(CO)[C@H](C)C[C@H]3C)C[C@H]2C)CC[C@H]([C@]2(C)CC[C@]3(C[C@H](O)[C@@H](C)[C@@H]([C@@H](C)[C@@H](OC)[C@H](C)C(=O)O)O3)O2)O1`, the Potency is 4.21 µM (active).
As to `Cn1cc(-c2ccncc2)c(-c2ccc(OCc3ccc4ccccc4n3)cc2)n1`, the Potency is 21.7 µM (active).
As to `CC(C)=CCC/C(C)=C/CC/C(C)=C/CC[C@]1(C)CCc2c(C)c(O)c(C)c(C)c2O1`, the activity change, negative = decreased viability was 6.56% [at 6 µM].
For the compound `Oc1cc(Cl)ccc1Oc1ccc(Cl)cc1Cl`, the Potency is 39.5 µM (active).
Turning to `O=c1[nH]c2ccccc2n1C1CCN(CCCC(c2ccc(F)cc2)c2ccc(F)cc2)CC1`, the Potency result is “inactive”.
The same measure, in the same setting: next, `CCc1cncnc1N1CCN(Cc2nc3ccc(C(F)(F)F)cc3[nH]2)CC1`: 12.5 µM (active); `CNCCCC1c2ccccc2C=Cc2ccccc21`: 24.3 µM (active).
On the same count and under the same terms, in the case of `CCCCC/C(C=O)=C\c1ccccc1` it was “inactive”.
Consider `S=C(NCc1ccc2c(c1)OCO2)N1CCN(c2ncnc3c2oc2ccccc23)CC1`, for which the Potency is 8.85 µM (active).
The same measure, in the same setting: next, `CC[C@@H](C(=O)O)[C@@H]1O[C@@H]([C@@H](C)[C@H](O)[C@H](C)C(=O)[C@H](CC)[C@H]2O[C@]3(C=C[C@@H](O)[C@]4(CC[C@@](C)([C@H]5CC[C@](O)(CC)[C@H](C)O5)O4)O3)[C@H](C)C[C@@H]2C)[C@@H](C)C[C@@H]1C`: 1.57 µM (active); `COC(=O)c1nc(Cl)c(Cl)nc1N`: 1.93 µM (active).
Consider `O=C1c2ccccc2-n2c1nc1ccccc1c2=O`, for which the Potency is 3.85 µM (active).
The same measure, in the same setting: next, `CCN(CC)C(=O)N[C@@H]1C=C2c3cccc4[nH]cc(c34)C[C@@H]2N(C)C1`: “inactive”; `CCC(C)c1nccnc1OC` (stereo not drawn): “inactive”; `CCC1OC2(C)C(O)C(/C=C/C=C/C=C/c3oc(=O)cc(OC)c3C)OC1(C)C2OC(C)=O` (stereo not drawn): 0.109 µM (active).
Regarding `O=C1Cc2cc(CCN3CCN(c4nsc5ccccc45)CC3)c(Cl)cc2N1`, the Potency entry was “inactive”.
For `CCC[C@H](N[C@@H](C)C(=O)N1[C@@H]2CCCC[C@H]2C[C@H]1C(=O)O)C(=O)OCC`, the Potency result is “inactive”.
On the same count and under the same terms, next, `CN(C)c1ccc(O)c2c1C[C@H]1C[C@H]3[C@H](N(C)C)C(=O)C(C(N)=O)=C(O)[C@@]3(O)C(=O)C1=C2O`: “inactive”.
On the same count and under the same terms, next, `COc1cc2c(cc1OC)CC(=O)N(CCCN(C)C[C@H]1Cc3cc(OC)c(OC)cc31)CC2`: “inactive”; `Cc1cnc(NC(=O)C2=C(O)c3ccccc3S(=O)(=O)N2C)s1`: “inactive”.
Same read-out and setting: next, `O=c1ccc2ccc(O)c(O)c2o1`: “inactive”.
Consider `Cc1ncc([N+](=O)[O-])n1CC(C)O` (stereo not drawn), for which the Potency result is “inactive”.
